Results: PubChem BioAssay AID518 (Sanford-Burnham Center for Chemical Genomics, 2006)
Screen size: about 64,000 compounds; about 55 (0.09%) were called active. How the calls were made is not given here. A selection follows.

molecular target: Alkaline phosphatase, tissue-nonspecific isozyme (Homo sapiens) (UniProt P05186); assay: inhibition of tissue-nonspecific alkaline phosphatase – biochemical, luminescent (AID 518); conditions: purified TNAP enzyme, luminescent substrate readout; at 20 µM; active compounds read high;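 further: plate controls were vehicle for no effect and reference inhibitor for full effect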
Sequence (P05186 whole entry, looked up): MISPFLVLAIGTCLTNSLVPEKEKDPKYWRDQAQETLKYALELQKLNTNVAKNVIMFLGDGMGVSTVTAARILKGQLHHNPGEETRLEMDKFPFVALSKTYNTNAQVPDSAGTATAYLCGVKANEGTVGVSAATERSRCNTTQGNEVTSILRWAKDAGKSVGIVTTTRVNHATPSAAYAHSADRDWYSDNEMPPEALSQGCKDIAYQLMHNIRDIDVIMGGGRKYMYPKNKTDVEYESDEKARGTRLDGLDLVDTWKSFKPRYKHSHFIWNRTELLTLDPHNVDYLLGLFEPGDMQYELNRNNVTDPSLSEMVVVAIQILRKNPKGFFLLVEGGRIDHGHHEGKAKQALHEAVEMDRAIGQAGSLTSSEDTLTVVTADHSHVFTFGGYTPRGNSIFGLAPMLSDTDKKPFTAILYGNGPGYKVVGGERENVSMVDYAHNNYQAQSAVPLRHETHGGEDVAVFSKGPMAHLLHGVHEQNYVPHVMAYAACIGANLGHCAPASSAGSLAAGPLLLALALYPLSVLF

inhibition, inactive:
CN(c1cccc(NC(=O)c2ccccc2N(C)S(C)(=O)=O)c1)S(C)(=O)=O 14.3%, O=C(NCCCN1CCCC1)C1CCC(=O)N1C1CCCCC1 (stereo unspecified) 7.6%, N#Cc1ccc(Sc2nc3ccccc3[nH]2)cc1C#N 0.3%, CC(C)Sc1nnc(NC(=O)C2CC2)s1 -0.5%, O=C(Nc1cccnc1)c1c(O)c2cccc3c2n(c1=O)CC3 5.4%, COc1ccc(CN2CCC(C(=O)N(C)CCc3ccc(OC)c(OC)c3)CC2)c(OC)c1 14%, O=C(NC1CCCCC1)c1ccc(Br)o1 9%, CC12CN3CC(C)(CN(C1)C3c1ccccc1Cl)C2O (stereo unspecified) 3.8%, O=C(NCCc1csc(-c2ccccc2)n1)c1cccs1 9.4%, Cc1cc(NC(=O)c2cccc(S(=O)(=O)N3CCCCCC3)c2)n(-c2ccccn2)n1 -5.7%, CCOC(=O)C1CCN(C(=O)COC(=O)CCOc2ccc(C)cc2)CC1 7.4%, CCOc1ccc(C(=O)CN2CCN(S(=O)(=O)c3ccc(Cl)cc3)CC2)cc1 4.9%, COc1ccc(C(C)=O)cc1CSc1nnc(C)s1 7%, CC(=O)c1cccc(NC(=O)c2cccc(S(=O)(=O)N(C)C)c2)c1 6.3%, c1ccc2c(c1)CNc1ccccc1C2 5%, COc1ccc(-n2nnc3c(SCC(=O)NCc4ccco4)ncnc32)cc1 11.9%, COc1cccc(NC(=O)c2ccc3c(c2)N(CC(=O)N2CCCCC2)C(=O)C(C)(C)O3)c1 1.3%, COc1ccc(Nc2nc(N)nc(SCc3nnc(C)s3)n2)cc1 -0.5%, COc1ccccc1N1CCN(C(=O)CSc2nnc3n2C(C)(C)Cc2ccccc2-3)CC1 10.5%, CC1=C(c2ccc(Cl)cc2)[N+](=O)C(C)(C)N1[O-] 20.3%, Cc1ccc(C(C(=O)NC2CCCCC2)N(CC2CCCO2)C(=O)CNC(=O)c2ccco2)cc1 (stereo unspecified) 2.7%, CC(OC(=O)CNC(=O)c1ccc2c(c1)OCO2)C(=O)NCCC1=CCCCC1 (stereo unspecified) 8.9%, CN(C)c1ccc(C(C(=O)NC(C)(C)C)N(C(=O)c2csnn2)C2CC2)cc1 (stereo unspecified) 6.8%, CC(c1nnc(SCC(=O)c2c(N)n(C)c(=O)n(C)c2=O)n1-c1ccc(Cl)cc1)N(C)C (stereo unspecified) 2.8%, CC1CCCCN1CCNC(=O)C1CCN(S(=O)(=O)c2cccc3cccnc23)CC1 (stereo unspecified) 9.7%, Cc1ccc(S(=O)c2ccc(C)cc2)cc1 4.1%, O=C(CC1CCCCC1)c1c(O)c2ccccc2oc1=O 5%, CCOC(=O)c1[nH]c(CSc2nnc(-c3ccncc3)n2CCOC)c(C(=O)OCC)c1C 10.1%, CC1CC=C2C(C#N)=C(N)C(C#N)(C#N)C(c3cccs3)C2C1 (stereo unspecified) 8.9%, CCc1ccc(Nc2cc(=O)n(C3CCCCC3)c(=O)[nH]2)cc1 11.3%, COc1cccc(-c2cc(C(=O)NCc3ccc(Cl)cc3)no2)c1 8.1%, COc1ccc(S(=O)(=O)N2C3CCC2CC(NC(=O)C2CC2)C3)cc1 (stereo unspecified) 2%, Nc1nc(CN2CCN(Cc3ccc4c(c3)OCO4)CC2)nc(Nc2ccccc2)n1 12.3%, CC1(C)NC(=O)N(CC(O)COc2ccc(N3C(=O)c4ccccc4C3=O)cc2)C1=O (stereo unspecified) 8.6%, COc1ccc(N2C(=O)CSC2c2ccc3c(c2)OCO3)cc1 (stereo unspecified) 13.6%, CC(C)NS(=O)(=O)c1ccc(OCC(N)=O)c(Cl)c1 9.1%, Cc1cccc(NC(=O)CC(C)(C)C)c1 8.8%, Cc1nc(CSc2nnc3scc(-c4ccccc4)n23)cs1 6.4%, CCCCCN=C(C)c1c(O)c2ccccc2oc1=O 7.3%, CNc1oc(Cc2ccccc2)nc1S(=O)(=O)c1ccccc1 9.1%, COC(=O)Nc1sc2c(c1C(N)=O)CCCCCC2 15.8%
